Consider 40 compounds from PubChem BioAssay (NCI).

The panel holds about 79,000 compounds, 15% with a hit somewhere; the sample as a whole holds those more often. A number with no mark means an inactive call. The source made the active and inactive calls. No stated cut-off is given here; in the data, active means growth inhibition above about 70%; inactive means the rest.

The first test is described as follows: NCI Yeast Anticancer Drug Screen. Data for the rad50 strain (AID 155).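 Further: 0% = growth of vehicle-only cultures of the same strain.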 The note with it: S. cerevisiae rad50 strain growth inhibition; at 50.0 µM; hits give high values. In short, it runs like this: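 Cells are treated with compound, grown, and their growth is then scored against vehicle-only cultures of the same repair-deficient yeast strain.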
Turning to `O=[N+]([O-])c1ccc(CS(=O)(=O)C(Cl)Cl)o1`, the growth inhibition was 92% (active).

Regarding `CC(C)c1cc([N+](=O)[O-])cc([N+](=O)[O-])c1O`, the growth inhibition was 82.4% (active).

With `O=P(c1cccc(C(F)(F)F)c1)(c1cccc(C(F)(F)F)c1)c1cccc(C(F)(F)F)c1.O=P(c1cccc(C(F)(F)F)c1)(c1cccc(C(F)(F)F)c1)c1cccc(C(F)(F)F)c1.[Cl][Sn]([Cl])([Cl])[Cl]`, the growth inhibition was 31.7%.

For the compound `COc1cc(N(CC(C)Br)CC(C)Br)ccc1N=Nc1ccccc1C(=O)O` (stereo not given), the growth inhibition is 65.2%.

For `C(=P(c1ccccc1)(c1ccccc1)c1ccccc1)[P+](c1ccccc1)(c1ccccc1)c1ccccc1.[Cl][Fe]([Cl])([Cl])[Br]`, the growth inhibition is 99.5% (active).

Regarding `COc1ccc2c(c1)CCC(N1CCCC(=O)C1)C2` (stereo not given), the growth inhibition was 23.1%.

Consider `C1CCNCC1.O=C([CH-]C(=O)C(F)(F)F)c1ccc2c(c1)C(=O)c1ccccc1-2.O=C([CH-]C(=O)C(F)(F)F)c1ccc2c(c1)C(=O)c1ccccc1-2.O=C([CH-]C(=O)C(F)(F)F)c1ccc2c(c1)C(=O)c1ccccc1-2.O=C([CH-]C(=O)C(F)(F)F)c1ccc2c(c1)C(=O)c1ccccc1-2.[Eu+3]`, for which the growth inhibition is 70.3% (active).

For `O=C1C(=O)C(Br)(Br)C(Br)=C1Br`, the growth inhibition was 88.5% (active).

With `CN(C)C(=S)Nc1nnc(NC23CC4CC(CC(C4)C2)C3)s1`, the growth inhibition is 96.7% (active).

In the case of `C[CH2][Hg]`, the growth inhibition is 99.1% (active).

On to `c1cc2n[pH]nc2cn1` (stereo not given), for which the growth inhibition is 5.55%.

For `CCC[CH2][Sn]1([CH2]CCC)[O]CC(Cc2ccccc2)[O]1` (stereo not given), the growth inhibition was 85.5% (active).

In the case of `Clc1ccccc1C#[C][Hg][C]#Cc1ccccc1Cl`, the growth inhibition is 0.25%.

Consider `CC12CCC3C(CC=C4CC(SC(=N)N)CCC43C)C1CCC2=O` (stereo not given), for which the growth inhibition was 67.3%.

As to `COc1ccccc1/C=C/[N+](=O)[O-]`, the growth inhibition is 99.6% (active).

Turning to `ClC(CN1CCCCC1)C(Cl)c1ccccc1` (stereo not given), the growth inhibition was 46.6%.

For the compound `CCC[CH2][Sn]1([CH2]CCC)[O]CC(CN2CCCCC2)[O]1` (stereo not given), the growth inhibition was 82.7% (active).

With `COC1OC(CO)C(O)C(O)[CH]1[Hg][Cl]` (stereo not given), the growth inhibition was 99% (active).

For `ClC1=C(Cl)C2(Cl)C(Cl)CC1(Cl)C2(Cl)Cl` (stereo not given), the growth inhibition was 62%.

Turning to `[Hg][c]1ccccc1`, the growth inhibition was 99.5% (active).

On to `O=[N+]([O-])c1cccc(SC(Cl)(Cl)Cl)c1`, for which the growth inhibition was 99.5% (active).

Take `CC1=C(O)C(=O)C=C2C1=CC=C1[C@@]2(C)CC[C@@]2(C)[C@@H]3C[C@](C)(C(=O)O)CC[C@]3(C)CC[C@]12C`: the growth inhibition is 90% (active).

Take `CCC[CH2][Sn]1([CH2]CCC)[O]C2C(O)OC(CO)C(O)C2[O]1` (stereo not given): the growth inhibition was 99% (active).

`O=[As]c1ccccc1O` (stereo not given): the growth inhibition was 96.6% (active).

For `CC[PH+](CC)CC.[Cl][Au]`, the growth inhibition is 89.8% (active).

A further test in a line: NCI Yeast Anticancer Drug Screen. Data for the mec2-1 strain (AID 157). Particulars: S. cerevisiae mec2-1 strain, at 5.0 µM (retest, dose inferred, filed as 0.5), hits give high values. In short, it runs like this: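 Using mec2-1 yeast: add compound, measure growth, express inhibition versus vehicle-treated cultures.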
For `CCCC(C)(COC(N)=O)COC(=O)NC1CC1` (stereo not given), the growth inhibition is -12%.

As to `O=C(O)C(CSC(c1ccccc1)c1ccccc1)NC(=O)C(c1ccccc1)c1ccccc1` (stereo not given), the growth inhibition is 11%.

As to `CC1=CC2CC(C)=C(CC[C@]3(C)CC[C@H]([C@@H](C)C(=O)O)OO3)C(C)(C)C2CC1` (stereo not given in full), the growth inhibition is 59%.

For the compound `O=[N+]([O-])/C=C/c1c(Cl)cccc1Cl`, the growth inhibition is 100% (active).

In the case of `O=[n+]1c2ccccc2n([O-])c2ccccc21.[Cl][Cu][Cl]`, the growth inhibition was 20%.

On to `CC(=O)C(CN1CCOCC1)C(c1ccccc1)c1c(O)c2ccccc2oc1=O` (stereo not given), for which the growth inhibition was 5%.

In the case of `CC(C)c1oc(=O)cc2c1C(O)C1OC(=O)C3(C)C(O)C4OC4C2(C)C13` (stereo not given), the growth inhibition was 10%.

In the case of `C#CCN1C(=O)N(CC#C)C(=O)C(CC#C)(C(CC=C)c2ccccc2)C1=O` (stereo not given), the growth inhibition was 2%.

Take `COC(=O)C1c2c(C)cc3n2C(C=CC3)C1C(=O)OC` (stereo not given): the growth inhibition was 36%.

For the compound `[Cl][Hg][c]1ccc(Cl)s1`, the growth inhibition is 100% (active).

For the compound `N#CC(Cl)(Cl)CCl`, the growth inhibition was -4%.

With `O=C1CCC(=O)N1SC(Cl)(Cl)Cl`, the growth inhibition is 20%.

In the case of `CCCC(=O)O.CCCC(=O)O.CCCC(=O)O.CCCC(=O)O.[Rh].[Rh]`, the growth inhibition is 34%.

As for `CC(CCC/C=C/CCCN(C)C(=N)N)CC(C)C1OC(=O)C(C)C(O)/C=C/C(C)C(O)C(C)C(O)C(C)C(O)CCCC(O)CC2(O)OC(CC(OC(=O)CC(=O)O)CC(O)CC(O)C(C)C(O)/C=C/C=C/C1C)CC(O)C2O` (stereo not given), the growth inhibition was 7%.

Regarding `OC(CN(CCCl)CCCl)C(O)C(O)C(O)CN(CCCl)CCCl` (stereo not given), the growth inhibition is 9%.

Take `O=[N+]([O-])c1ccc(CS(=O)(=O)C(Cl)Cl)o1`: the growth inhibition is -1%.

On to `CC(C)c1cc([N+](=O)[O-])cc([N+](=O)[O-])c1O`, for which the growth inhibition was -20%.

As for `O=P(c1cccc(C(F)(F)F)c1)(c1cccc(C(F)(F)F)c1)c1cccc(C(F)(F)F)c1.O=P(c1cccc(C(F)(F)F)c1)(c1cccc(C(F)(F)F)c1)c1cccc(C(F)(F)F)c1.[Cl][Sn]([Cl])([Cl])[Cl]`, the growth inhibition is 3%.

Take `COc1cc(N(CC(C)Br)CC(C)Br)ccc1N=Nc1ccccc1C(=O)O` (stereo not given): the growth inhibition was 26%.

Take `C(=P(c1ccccc1)(c1ccccc1)c1ccccc1)[P+](c1ccccc1)(c1ccccc1)c1ccccc1.[Cl][Fe]([Cl])([Cl])[Br]`: the growth inhibition was 98% (active).

Take `COc1ccc2c(c1)CCC(N1CCCC(=O)C1)C2` (stereo not given): the growth inhibition was 8%.

For `C1CCNCC1.O=C([CH-]C(=O)C(F)(F)F)c1ccc2c(c1)C(=O)c1ccccc1-2.O=C([CH-]C(=O)C(F)(F)F)c1ccc2c(c1)C(=O)c1ccccc1-2.O=C([CH-]C(=O)C(F)(F)F)c1ccc2c(c1)C(=O)c1ccccc1-2.O=C([CH-]C(=O)C(F)(F)F)c1ccc2c(c1)C(=O)c1ccccc1-2.[Eu+3]`, the growth inhibition is 42%.

Consider `O=C1C(=O)C(Br)(Br)C(Br)=C1Br`, for which the growth inhibition was 1%.

For `CN(C)C(=S)Nc1nnc(NC23CC4CC(CC(C4)C2)C3)s1`, the growth inhibition is -29%.

Consider `C[CH2][Hg]`, for which the growth inhibition was 100% (active).

In the case of `c1cc2n[pH]nc2cn1` (stereo not given), the growth inhibition is -3%.

On to `CCC[CH2][Sn]1([CH2]CCC)[O]CC(Cc2ccccc2)[O]1` (stereo not given), for which the growth inhibition is 22%.

For `Clc1ccccc1C#[C][Hg][C]#Cc1ccccc1Cl`, the growth inhibition was 3%.

`CC12CCC3C(CC=C4CC(SC(=N)N)CCC43C)C1CCC2=O` (stereo not given): the growth inhibition is 5%.

In the case of `COc1ccccc1/C=C/[N+](=O)[O-]`, the growth inhibition was 65%.

`ClC(CN1CCCCC1)C(Cl)c1ccccc1` (stereo not given): the growth inhibition is 2%.

As to `CCC[CH2][Sn]1([CH2]CCC)[O]CC(CN2CCCCC2)[O]1` (stereo not given), the growth inhibition was 20%.

Regarding `COC1OC(CO)C(O)C(O)[CH]1[Hg][Cl]` (stereo not given), the growth inhibition was 99% (active).

Regarding `ClC1=C(Cl)C2(Cl)C(Cl)CC1(Cl)C2(Cl)Cl` (stereo not given), the growth inhibition was -5%.

In the case of `[Hg][c]1ccccc1`, the growth inhibition is 99% (active).

For `O=[N+]([O-])c1cccc(SC(Cl)(Cl)Cl)c1`, the growth inhibition was 40%.

In the case of `CC1=C(O)C(=O)C=C2C1=CC=C1[C@@]2(C)CC[C@@]2(C)[C@@H]3C[C@](C)(C(=O)O)CC[C@]3(C)CC[C@]12C`, the growth inhibition is 74% (active).

In the case of `CCC[CH2][Sn]1([CH2]CCC)[O]C2C(O)OC(CO)C(O)C2[O]1` (stereo not given), the growth inhibition is 74% (active).

Consider `O=[As]c1ccccc1O` (stereo not given), for which the growth inhibition was 0%.

On to `CC[PH+](CC)CC.[Cl][Au]`, for which the growth inhibition was 99% (active).
